From PubChem BioAssay (NCI) come the findings set out here.

Compounds without any hit were thinned out: in the full panel of roughly 79,000, 15% have a hit. A number with no mark means an inactive call. Activity calls are given as the source filed them. No stated cut-off is given here; in the data, active means growth inhibition above about 70%; inactive means the rest.

Assay [1] is described as follows: NCI Yeast Anticancer Drug Screen. Data for the rad50 strain (AID 155).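 Further: 0% = growth of vehicle-only cultures of the same strain.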 The settings on record: S. cerevisiae rad50 strain growth inhibition, stronger effect = higher value. A digest of the protocol: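 Cells are treated with compound, grown, and their growth is then scored against vehicle-only cultures of the same repair-deficient yeast strain.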
Assay [2] can be described thus: NCI Yeast Anticancer Drug Screen. Data for the mec2-1 strain (AID 157). The settings on record: S. cerevisiae mec2-1 strain, stronger effect = higher value. Summed up:
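Using mec2-1 yeast: add compound, measure growth, express inhibition versus vehicle-treated cultures.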

Assay [3] is described as follows: NCI Yeast Anticancer Drug Screen. Data for the sgs1 mgt1 strain (AID 161).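 Further: 0% = growth of cultures given vehicle only.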 Particulars: S. cerevisiae sgs1 mgt1 strain, stronger effect = higher value. A digest of the protocol:
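Growth of a repair-deficient yeast mutant was monitored after compound treatment and expressed as inhibition relative to vehicle-treated cultures.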

Assay [4] in a line: NCI Yeast Anticancer Drug Screen. Data for the cln2 rad14 strain (AID 165).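 Further: 0% = growth equal to vehicle treated cultures.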 Particulars: S. cerevisiae cln2 rad14 strain, stronger effect = higher value. A digest of the protocol:
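Yeast strain cln2 rad14, bearing defects in cell cycle control and DNA repair, serves as the test system; values reflect growth inhibition compared with vehicle.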

The nature of assay [5]: NCI Yeast Anticancer Drug Screen. Data for the bub3 strain (AID 167). Particulars: S. cerevisiae bub3 mutant strain, stronger effect = higher value. Summed up: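 Part of a panel of yeast mutants defective in DNA damage repair or cell cycle regulation. Each strain is grown with compound, and inhibition is calculated relative to solvent-treated cultures.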
A short description of assay [6]: NCI Yeast Anticancer Drug Screen. Data for the mlh1 rad18 strain (AID 175). Particulars: S. cerevisiae mlh1 rad18 strain growth inhibition, stronger effect = higher value. A digest of the protocol:
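Steps: expose repair-defective yeast to compound; measure growth; express inhibition against vehicle-treated controls.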

[7] abbreviates: at 5.0 µM (retest, dose inferred, filed as 0.5).
The mark [8] stands for this setting: at 50.0 µM (retest, dose inferred, filed as 5.0).

`C[Si](C)(C)CC(c1ccccc1)C(O)c1ccccc1` (centres undefined): the growth inhibition was -7% in assay [1] (setting [7]); 96% (active) in assay [1] (setting [8]); 98.5% (active) in assay [1] (at 50.0 µM); -4% in assay [2] (setting [7]); 98% (active) in assay [2] (setting [8]); 97.8% (active) in assay [2] (at 50.0 µM). Also, the growth inhibition in assay [3] (setting [7]) was -3%; in assay [3] (setting [8]), 98% (active); in assay [3] (at 50.0 µM), 98% (active); in assay [4] (setting [7]) it was 0%; in assay [4] (setting [8]), 97% (active); in assay [4] (at 50.0 µM), 93.9% (active). Besides, the growth inhibition in assay [5] (setting [7]) is 0%; in assay [5] (setting [8]) it was 98% (active); in assay [5] (at 50.0 µM) it was 98.7% (active); in assay [6] (setting [7]) it was 1%; in assay [6] (setting [8]), 98% (active); in assay [6] (at 50.0 µM) it was 98.8% (active).
As for `O=[N+]([O-])c1ccc2c(c1)[nH]c1ccccc12`, the growth inhibition in assay [1] (setting [7]) is -138%; in assay [1] (setting [8]), 36%; in assay [1] (at 50.0 µM), 93.2% (active); in assay [2] (setting [7]) it was -45%; in assay [2] (setting [8]), -32%; in assay [2] (at 50.0 µM), 40.1%. The growth inhibition is -65% in assay [3] (setting [7]); -11% in assay [3] (setting [8]); 73.8% (active) in assay [3] (at 50.0 µM); -57% in assay [4] (setting [7]); -63% in assay [4] (setting [8]); 68.6% in assay [4] (at 50.0 µM). Also, the growth inhibition was -66% in assay [5] (setting [7]); -40% in assay [5] (setting [8]); 69.2% in assay [5] (at 50.0 µM); -139% in assay [6] (setting [7]); -10% in assay [6] (setting [8]); 89% (active) in assay [6] (at 50.0 µM).
Turning to `ClCc1ccc2ccc3ccc(CCl)nc3c2n1`, the growth inhibition in assay [1] (setting [7]) was 31%; in assay [1] (setting [8]) it was 81% (active); in assay [1] (at 50.0 µM), 47.1%; in assay [2] (setting [7]), 67%; in assay [2] (setting [8]), 93% (active); in assay [2] (at 50.0 µM), 43%. In addition, the growth inhibition is 65% in assay [3] (setting [7]); 93% (active) in assay [3] (setting [8]); 70.2% (active) in assay [3] (at 50.0 µM); 29% in assay [4] (setting [7]); 81% (active) in assay [4] (setting [8]); 27.8% in assay [4] (at 50.0 µM). The growth inhibition in assay [5] (setting [7]) was -7%; in assay [5] (setting [8]), 95% (active); in assay [5] (at 50.0 µM) it was 59%; in assay [6] (setting [7]), 72% (active); in assay [6] (setting [8]), 94% (active); in assay [6] (at 50.0 µM), 62%.
As to `O=C(OCc1ccccc1)c1ccccc1Cl`, the growth inhibition in assay [1] (setting [7]) was 3%; in assay [1] (setting [8]) it was 21%; in assay [1] (at 50.0 µM), 50.4%; in assay [2] (setting [7]) it was -3%; in assay [2] (setting [8]) it was 0%; in assay [2] (at 50.0 µM) it was 14.1%. Besides, the growth inhibition in assay [3] (setting [7]) was 2%; in assay [3] (setting [8]), 14%; in assay [3] (at 50.0 µM), 40.2%; in assay [4] (setting [7]), 4%; in assay [4] (setting [8]), -11%; in assay [4] (at 50.0 µM) it was -18.6%. For the same compound, the growth inhibition is 10% in assay [5] (setting [7]); 19% in assay [5] (setting [8]); 30.9% in assay [5] (at 50.0 µM); 3% in assay [6] (setting [7]); 14% in assay [6] (setting [8]); 82.8% (active) in assay [6] (at 50.0 µM).
Turning to `CC(Br)C(=O)c1ccc(OCc2ccccc2)cc1` (centres undefined), the growth inhibition is 15% in assay [1] (setting [7]); 84% (active) in assay [1] (setting [8]); 90.7% (active) in assay [1] (at 50.0 µM); 14% in assay [2] (setting [7]); 99% (active) in assay [2] (setting [8]); 94.2% (active) in assay [2] (at 50.0 µM). Besides, the growth inhibition in assay [3] (setting [7]) is 8%; in assay [3] (setting [8]), 75% (active); in assay [3] (at 50.0 µM), 89.9% (active); in assay [4] (setting [7]), 22%; in assay [4] (setting [8]), 78% (active); in assay [4] (at 50.0 µM) it was 92.3% (active). The growth inhibition was 6% in assay [5] (setting [7]); 99% (active) in assay [5] (setting [8]); 90% (active) in assay [5] (at 50.0 µM); 13% in assay [6] (setting [7]); 94% (active) in assay [6] (setting [8]); 77.9% (active) in assay [6] (at 50.0 µM).
On to `CCc1ccc2c(-c3ccccc3)c3ccccc3c(-c3ccccc3)c2c1`, for which the growth inhibition in assay [1] (setting [7]) was 0%; in assay [1] (setting [8]), -4%; in assay [1] (at 50.0 µM), -7.9%; in assay [2] (setting [7]), 3%; in assay [2] (setting [8]), -10%; in assay [2] (at 50.0 µM), -5.6%. Further, the growth inhibition in assay [3] (setting [7]) was 1%; in assay [3] (setting [8]), 6%; in assay [3] (at 50.0 µM), -9.25%; in assay [4] (setting [7]), -4%; in assay [4] (setting [8]) it was -11%; in assay [4] (at 50.0 µM), 34.9%. Further, the growth inhibition in assay [5] (setting [7]) was -4%; in assay [5] (setting [8]), -8%; in assay [5] (at 50.0 µM), 7.35%; in assay [6] (setting [7]) it was -1%; in assay [6] (setting [8]), -8%; in assay [6] (at 50.0 µM), 0.05%.
Regarding `[N-]=[N+]=CC(=O)C1(c2ccccc2)OC1c1ccccc1` (centres undefined), the growth inhibition in assay [1] (setting [7]) was -20%; in assay [1] (setting [8]), 1%; in assay [1] (at 50.0 µM), 23.6%; in assay [2] (setting [7]), 7%; in assay [2] (setting [8]), 10%; in assay [2] (at 50.0 µM), 2.55%. Further, the growth inhibition in assay [3] (setting [7]) is -16%; in assay [3] (setting [8]), -4%; in assay [3] (at 50.0 µM), 55.5%; in assay [4] (setting [7]), -21%; in assay [4] (setting [8]), -18%; in assay [4] (at 50.0 µM), 32.5%. Further, the growth inhibition in assay [5] (setting [7]) is -43%; in assay [5] (setting [8]), -6%; in assay [5] (at 50.0 µM), -7.55%; in assay [6] (setting [7]), -32%; in assay [6] (setting [8]), -33%; in assay [6] (at 50.0 µM) it was 82.8% (active).
Turning to `CCOC(=O)Cc1csc(/C=C/c2ccc(OC)c(OC)c2)n1`, the growth inhibition in assay [1] (setting [7]) was -15%; in assay [1] (setting [8]), 8%; in assay [1] (at 50.0 µM), 17.2%; in assay [2] (setting [7]), -1%; in assay [2] (setting [8]) it was 20%; in assay [2] (at 50.0 µM) it was 11.8%. In addition, the growth inhibition in assay [3] (setting [7]) was -13%; in assay [3] (setting [8]), 14%; in assay [3] (at 50.0 µM), 6.9%; in assay [4] (setting [7]), 3%; in assay [4] (setting [8]), 37%; in assay [4] (at 50.0 µM), -37.2%. Besides, the growth inhibition in assay [5] (setting [7]) is 7%; in assay [5] (setting [8]) it was 8%; in assay [5] (at 50.0 µM), -12.7%; in assay [6] (setting [7]) it was 1%; in assay [6] (setting [8]), 18%; in assay [6] (at 50.0 µM) it was 21.4%.
